Experimental data reported in PubChem BioAssay (NCATS).
Records with an inconclusive call do not appear. A call without a number means that no potency is given here. Active and inactive are the calls of the source. The call rests on the fitted dose curve; in most records, active means well fitted inhibition curve with a large enough effect in the signal ratio, with a control signal flat (not every such curve was filed as active); inconclusive means small, poorly fitted or top-dose-only effect, or effect the other way, or a change in a side signal; inactive means flat fitted curve, though single readings scatter; the % refers to the signal ratio.

Biological target: Peroxisome proliferator-activated receptor gamma (Homo sapiens) (UniProt P37231)
Sequence (P37231 whole entry, looked up): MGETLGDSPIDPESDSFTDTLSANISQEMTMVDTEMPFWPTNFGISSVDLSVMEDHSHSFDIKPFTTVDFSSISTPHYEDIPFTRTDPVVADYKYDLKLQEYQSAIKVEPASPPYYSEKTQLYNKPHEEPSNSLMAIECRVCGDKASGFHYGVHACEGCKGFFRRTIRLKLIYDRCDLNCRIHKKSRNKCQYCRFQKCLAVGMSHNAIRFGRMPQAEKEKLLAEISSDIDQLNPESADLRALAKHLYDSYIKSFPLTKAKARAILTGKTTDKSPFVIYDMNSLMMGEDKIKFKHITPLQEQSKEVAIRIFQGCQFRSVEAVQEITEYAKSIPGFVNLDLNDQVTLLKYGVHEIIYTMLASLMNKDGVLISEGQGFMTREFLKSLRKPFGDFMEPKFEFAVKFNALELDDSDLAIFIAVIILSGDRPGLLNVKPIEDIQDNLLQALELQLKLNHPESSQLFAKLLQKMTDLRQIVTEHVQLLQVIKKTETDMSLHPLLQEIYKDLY
Assay: qHTS assay for small molecule antagonists of peroxisome proliferator-activated receptor gamma signaling (AID 588537)
Conditions: HEK293 PPARg-UAS-bla, beta-lactamase ratio, antagonist mode; series mostly up to 76.8 µM
Source text: NIH Chemical Genomics Center [NCGC]
U.S. Environmental Protection Agency [EPA]
National Institutes of Environmental Health Sciences [NIEHS]
National Toxicology Program [NTP]
The Peroxisome proliferator-activated receptors (PPARs) are lipid-activated transcription factors of the nuclear receptor superfamily with three distinct subtypes namely PPAR alpha, PPAR delta (also called PPAR beta) and PPAR gamma. All these subtypes heterodimerizes with Retinoid X receptor (RXR) and these heterodimers regulate transcription of various genes. PPAR-gamma (glitazone receptor) ligands have been used in the treatment of type 2 diabetes and dyslipidaemia. It is involved in the regulation of glucose and lipid metabolism. PPAR-gamma activates certain genes like Paraoxonase 1 which is responsible for hydrolyzing organophosphates. PPAR-gamma ligands may also be therapeutically important in the treatment of coronary artery disease, obesity and cancer and atherosclerosis.
NCGC Assay Protocol Summary
Using a beta-lactamase reporter-gene under control of Peroxisome Proliferator-Activated-gamma (PPAR-gamma) response element, a cell-based assay [GeneBLAzer PPAR-gamma-UAS-bla assay developed by Invitrogen] was used to measure PPAR-gamma ligands signaling. GeneBLAzer PPAR-gamma-UAS-bla-HEK293 cells were used with assay medium containing 1% charcoal/dextran treated FBS. The assay was performed in clear bottom black Greiner 1536-well plates. Library compounds were measured for their ability to inhibit the reporter gene activity. Compounds were screened in a titration series in 1536-well format. The fluorescence intensity (405 nm excitation, 460/530 nm emission) was measured using an EnVision plate reader. Data was normalized relative to Rosiglitazone control (50 nM, 100%), and DMSO only wells (basal, 0%). Concentration-response titration points for each compound were fitted to the Hill equation yielding concentrations of half-maximal inhibition (IC50) and maximal response (efficacy) values.
qHTS protocol for PPAR-gamma beta-lactamase assay in antagonist mode
[Step] [Parameter] [Value] [Description]
1. Reagent; 5 uL; 3000 cells/well
2. Incubation; 37 C for 6-6.5 hrs
4. Controls (GW9662, PPAR-gamma antagonist); 23 nL,
5. Agonist (Stimulator); 1uL; Rosiglitazone at 50 nM (final) concentration
6. Incubation; 37 C for 16 hrs
7. Detection reagent; 1 uL of CCF4-dye
8. Incubation; RT for 2 hrs
9. Detection; Fluorescence; Envision plate reader

Row | Structure (SMILES) | Potency
1 | C=C(C)C(=O)OCCN(C)C | inactive
2 | CCCCC(CC)C(=O)OCCOCCOCCOC(=O)C(CC)CCCC (stereo not given) | inactive
3 | CCCCCCCC(=O)OC | inactive
4 | CCOC(=O)COc1cc(-n2ncc(C(F)(F)F)c(C)c2=O)c(F)cc1Cl | inactive
5 | C=CC(=O)OCC[N+](C)(C)C | inactive
6 | Nc1ccc(N)c2c1C(=O)c1c(N)ccc(N)c1C2=O | inactive
7 | C=CC(=O)OCCOc1ccccc1 | inactive
8 | C[Si](C)(C)N[Si](C)(C)C | inactive
9 | CC/C=C/CCCCCCCCCCOC(C)=O | inactive
10 | O=C(O)CN(CCO)CCN(CC(=O)O)CC(=O)O | inactive
11 | Cc1ccc(N=Nc2c(O)ccc3ccccc23)c(C)c1 | inactive
12 | CCCCOC(=O)c1ccccc1 | inactive
13 | NCCCCCCCCCCCC(=O)O | inactive
14 | COC(=O)c1ccc(I)cc1S(=O)(=O)NC(=O)Nc1nc(C)nc(OC)n1 | inactive
15 | CCCCCCCCCCCCO | inactive
16 | CCCCC(CC)COC(C)=O (stereo not given) | inactive
17 | Cc1cc(C)c(N)c(Cl)c1 | inactive
18 | O=C=NCCCCCCN=C=O | inactive
19 | OCCOCCOCCOCCOCCO | inactive
20 | CC(=O)c1c(C)c([N+](=O)[O-])c(C(C)(C)C)c([N+](=O)[O-])c1C | inactive

Row | Structure (SMILES) | Potency
21 | O=C(c1ccc(Cl)cc1)c1ccc(Cl)cc1 | inactive
22 | C=C[Si](C)(C)O[Si](C)(C)C=C | inactive
23 | CCCCCCCCCCCCCCCCCC(N)=O | inactive
24 | CC1(C)C(=O)N(Br)C(=O)N1Cl | inactive
25 | CO[Si](CCCNCCN)(OC)OC | inactive
26 | CC[C@H]1O[C@]2(CC[C@@H]1C)C[C@@H]1C[C@@H](C/C=C(\C)C[C@@H](C)/C=C/C=C3CO[C@@H]4[C@H](O)C(C)=C[C@@H](C(=O)O1)[C@]34O)O2 | 22.4 µM (active)
27 | OC1CCCCCCCCCCC1 | inactive
28 | CCOCCOCCOCC | inactive
29 | O=C(O)CCCCCCC(=O)O | inactive
30 | CCC(=O)C1C(=O)CC(C(=O)O)CC1=O (stereo not given) | inactive
31 | O=C1CCCCCCCCCCC1 | inactive
32 | CCCCOCC(C)O (stereo not given) | inactive
33 | C=C(C)C(=O)OCCOC(=O)C(=C)C | inactive
34 | Nc1cc(Cl)c(O)c(Cl)c1 | inactive
35 | CCCCCCCCCCCC[N+](C)(C)C | inactive
36 | CN(C)CCOCCN(C)C | inactive
37 | c1ccc2c(c1)Cc1ccccc1-2 | inactive
38 | C=C(C)C(=O)OCCC[Si](OC)(OC)OC | inactive
39 | O=c1[nH]sc2ccccc12 | inactive
40 | C[Si]1(C)N[Si](C)(C)N[Si](C)(C)N1 | inactive
